This is a sample that favours compounds with a hit; in the whole collection about 21% have one here.
RORgamma inh = inhibitors of mouse ROR gamma transcriptional activity. P51450. Drosophila S2 Gal4-RORgamma UAS-luciferase reporter, 20 h. Potency, µM (highest dose often 53.6 µM), without a hit: top-dose activity change, negative = inhibition, usual class: inhibitors. hit rate 5.4% among 310,000; further: potency means the concentration at half of the fitted maximal effect; nearly all actives have a fitted effect of over 60% in size
Target sequence (P51450 whole entry, looked up, the tested form may be a part): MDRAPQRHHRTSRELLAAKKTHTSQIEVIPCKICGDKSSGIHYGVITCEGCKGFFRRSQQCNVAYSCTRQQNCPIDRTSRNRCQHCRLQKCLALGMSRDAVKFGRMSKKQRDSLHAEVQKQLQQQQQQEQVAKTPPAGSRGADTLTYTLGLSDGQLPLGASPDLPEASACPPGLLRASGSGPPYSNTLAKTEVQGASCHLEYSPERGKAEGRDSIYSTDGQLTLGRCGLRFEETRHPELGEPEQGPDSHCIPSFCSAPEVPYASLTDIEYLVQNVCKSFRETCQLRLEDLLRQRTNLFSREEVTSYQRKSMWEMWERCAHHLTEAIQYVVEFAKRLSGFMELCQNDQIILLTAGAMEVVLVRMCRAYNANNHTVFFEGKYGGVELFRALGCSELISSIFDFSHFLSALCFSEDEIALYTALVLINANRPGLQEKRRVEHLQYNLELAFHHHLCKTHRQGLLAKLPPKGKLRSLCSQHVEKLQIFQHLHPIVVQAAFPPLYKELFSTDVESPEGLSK
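Drosophila S2 cells stably expressing Gal4-DBD/mouse RORγ fusion under metallothionein promoter plus UAS-luciferase; compound 1 h, then 700 uM CuSO4 induction for 20 h at ambient temperature; inhibition read as reduced luminescence.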
Gal4-VP16 FLuc = Gal4-VP16 reporter inhibition counter-screen | Drosophila S2 Gal4-VP16 UAS-luciferase, luminescence, 20 h | Potency, µM (doses to about 53.6 µM), inactives show top-dose activity, negative = inhibition, hits mostly inhibitors | hit rate 3.5% among 310,000;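 further: Gal4-VP16 expression switched on by copper sulfate through the metallothionein promoter; potency means the concentration at half of the fitted maximal effect; nearly all actives have a fitted effect of over 50% in size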
ELG1 repair inh = blocks ELG1-dependent DNA repair in HEK293T cells; HEK293T ELG1-luciferase reporter, luminescence, 16 h; DNA damage induced by 5-fluorouridine; Potency, µM (doses to about 46.1 µM), without a hit: top-dose activity change, negative = inhibition, actives largely listed as inhibitors; hit rate 2.3% among 330,000; AID 504467; further: potency means the concentration at half of the fitted maximal effect; nearly all actives have a fitted effect of over 55% in size
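Reporter activity after DNA damage by 5-fluorouridine is monitored. Compound-treated cells incubate 16 hr at 37 °C, then ONE-Glo is added for 30 min before luminescence reading.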
IL-1B inflam inh = inhibitors of inflammasome signaling (IL-1 beta secretion); THP-1 LPS/ATP IL-1B secretion, AlphaLISA, 16 h; hits give low values; activity change, % at 57.5 µM; hit rate 4.7% among 360,000; AID 743279; in the data active means activity change below about -50%; inconclusive means mostly about -30% to -49%
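Secreted IL-1B measured by AlphaLISA bead assay after 16 h compound exposure of THP-1 cells; compounds (final up to 57.5 uM) added 1 h before LPS (250 ng/mL) and ATP (1.25 mM) stimulation; lower signal means less secretion.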
DT40 TDP1 no CPT = qHTS for Inhibitors of human tyrosyl-DNA phosphodiesterase 1 (TDP1): qHTS in cells in absence of CPT. DT40 Tdp1-/- hTDP1 cells, no CPT, ATP luminescence, 48 h. Potency, µM (series often up to 46.2 µM), inactives show at the highest dose activity change, negative = growth inhibition, most hits filed as inhibitors. hit rate 15% among 420,000. AID 686978, 2013; further: potency means the concentration at half of the fitted maximal effect; nearly all actives have a fitted effect of over 55% in size
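Cells were dispensed at 400 per well, compounds added by pin tool, plates incubated ≥48 hr at 37 °C, then CellTiter-Glo added for 30 min at room temperature before luminescence reading. Line: DT40 Tdp1-/- complemented with hTDP1; camptothecin omitted.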
TDP1 cell CPT = DT40-hTDP1 cell growth loss with CPT; chicken DT40 Tdp1-/-;hTDP1 cells + 20 nM CPT, ATP luminescence, 48 h; Potency, µM (doses to about 46.2 µM), inactives show top-dose activity change, negative = growth inhibition, actives largely listed as inhibitors; hit rate 12% among 420,000; further: potency means the concentration at half of the fitted maximal effect; nearly all actives have a fitted effect of over 55% in size
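Chicken DT40 Tdp1-/- cells stably complemented with human TDP1 were seeded at 400 cells/well in medium containing 20 nM camptothecin, exposed to pin-transferred compounds, and grown at 37 °C for at least 48 hr. Viability was read as ATP luminescence.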
An asterisk follows results filed as active; [ ] = remark or other dose. Unless noted, the call rests on the fitted dose curve; in most records, active means well fitted curve in the direction sought with a large enough effect; inconclusive means small, poorly fitted or top-dose-only effect, or another doubt; inactive means no such curve, though single readings can be large; an effect the other way counts as inactive or inconclusive. On the % scale 0 is the no-effect control and ±100 the full control effect.

Screening Cc1cc(NC(=O)c2nn(C)c(C)c2Br)no1 returned RORgamma inh -21%, Gal4-VP16 FLuc 16%, ELG1 repair inh inconclusive, IL-1B inflam inh 7, DT40 TDP1 no CPT 0% and TDP1 cell CPT -17%.
For CC(=O)Nc1nonc1-c1nnc(SCc2ccc(F)cc2)n1C the results were DT40 TDP1 no CPT inconclusive and TDP1 cell CPT -21%.
CCOc1ccc2cc(C(=O)NCc3ccccc3)c(=N)oc2c1 was read as RORgamma inh 23%, Gal4-VP16 FLuc -2%, ELG1 repair inh inconclusive, IL-1B inflam inh -77*, DT40 TDP1 no CPT inconclusive and TDP1 cell CPT inconclusive.
Screening COc1ccccc1-c1cc(C(=O)N/N=C/c2cccs2)c2ccccc2n1 returned RORgamma inh 4.5µM*, Gal4-VP16 FLuc 5.6µM*, ELG1 repair inh -13%, IL-1B inflam inh -3, DT40 TDP1 no CPT inconclusive and TDP1 cell CPT inconclusive.
O=C(Cc1ccc(-c2ccccc2)cc1)NCc1cccnc1 was read as RORgamma inh 29%, Gal4-VP16 FLuc 4%, ELG1 repair inh -15%, IL-1B inflam inh 12, DT40 TDP1 no CPT 6.5µM* and TDP1 cell CPT 2.9µM*.
Screening C=CCn1cc(C(=O)OC)c(=O)c2cc(S(=O)(=O)N(CC)CC)ccc21 returned RORgamma inh 2%, Gal4-VP16 FLuc inconclusive, ELG1 repair inh -10%, IL-1B inflam inh 8, DT40 TDP1 no CPT -2% and TDP1 cell CPT -2%.
Screening CC(C)(C)OC(=O)n1cc(/C=N/NC(=O)c2ccco2)c2ccccc21 returned RORgamma inh inconclusive, Gal4-VP16 FLuc inconclusive, ELG1 repair inh inconclusive, IL-1B inflam inh -60*, DT40 TDP1 no CPT -17% and TDP1 cell CPT -26%.
Screening COc1ccc(C(=O)c2sc(Nc3ccc(NC(C)=O)cc3)nc2C)cc1 returned RORgamma inh 23%, Gal4-VP16 FLuc 1%, ELG1 repair inh inconclusive, IL-1B inflam inh 44, DT40 TDP1 no CPT 16µM* and TDP1 cell CPT 29µM*.
COc1cc(OC)cc(C(=O)Nc2ccc(S(=O)(=O)Nc3ccccn3)cc2)c1 was read as RORgamma inh -16%, Gal4-VP16 FLuc -5%, ELG1 repair inh -1%, IL-1B inflam inh 11, DT40 TDP1 no CPT -22% and TDP1 cell CPT -3%.
Screening Cc1ccc(OCCC(=O)OCC(=O)NCCc2ccc(Cl)cc2)cc1 returned ELG1 repair inh 7%, IL-1B inflam inh 12, DT40 TDP1 no CPT -21% and TDP1 cell CPT 1%.
CCCc1cc(NCc2ccccn2)n2c(nc3ccccc32)c1C#N was read as RORgamma inh 8%, Gal4-VP16 FLuc -3%, ELG1 repair inh inconclusive, IL-1B inflam inh -10, DT40 TDP1 no CPT 18µM* and TDP1 cell CPT inconclusive.
`Cc1ccc(N(C(=O)CCl)C(C(=O)NC2CCCCC2)c2cccnc2)cc1C` (centres undefined) gave RORgamma inh 11µM*, Gal4-VP16 FLuc inconclusive, ELG1 repair inh 9.2µM*, IL-1B inflam inh -100*, DT40 TDP1 no CPT 1.6µM* and TDP1 cell CPT 1.8µM*.
Cc1nn(C)cc1CN1CCOc2ccc(CN3CCC(Oc4cccnc4)CC3)cc2C1 was read as DT40 TDP1 no CPT inconclusive and TDP1 cell CPT -7%[9.04 µM].
`Cc1ccc2nc(-c3cccc(NC(=O)CSc4ccc(Cl)cc4)c3)oc2c1` gave DT40 TDP1 no CPT 9.2µM* and TDP1 cell CPT 26µM*.
Screening CCOC(=O)C12CC1/C(=N\O)c1ccccc1O2 (centres undefined) returned DT40 TDP1 no CPT -2% and TDP1 cell CPT -4%.
For COc1ccc(-c2cc3ccc(O)c(CN4CCCC4)c3oc2=O)cc1 the results were DT40 TDP1 no CPT -27% and TDP1 cell CPT -6%.
